In PubChem BioAssay AID1159580 (chemical genetic matrix, 2015):
“And” between values parts separate entries of the source, which are not always exact repeats. Equal values may be shown once. The whole screen tested about 5,500 compounds, of which about 2,000 (36%) were called active. Another 18% or so got no clear call; they are omitted. No stated cut-off is given here; in the data, active means normalized growth mostly below about 0.91 (no sharp cut-off); inconclusive means no clear call, values can overlap the other calls; inactive means mostly above about 0.92. The list shows a part of the results. Where a structure was tested more than once in an assay, its records may differ in their call.

Experiment: chemical genetic growth profiling, strain panel (AID 1159580);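 further: tested at 20 µM; growth read once vehicle control cultures reached saturation at 30 °C; 1 = growth at the plate median or of vehicle wells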
Details: S. cerevisiae deletion strains, growth OD

Measured: normalized growth

CCN(CC)CCCC(C)Nc1c2ccc(Cl)cc2nc2ccc(OC)cc12 (stereo unspecified)
inactive: locus YAL013W, strain DEP1, stronger effect = lower value 0.992 | locus YAL026C, strain drs2, stronger effect = lower value 0.994 | locus YAL030W, strain snc1, stronger effect = lower value 1.02 | locus YAL040C, strain CLN3, stronger effect = lower value 0.972 | locus YBL061C, strain skt5, stronger effect = lower value 1.03 | locus YBR021W, strain FUR4, stronger effect = lower value 0.89 | locus YBR023C, strain chs3, stronger effect = lower value 0.984 | locus YBR171W, strain sec66, stronger effect = lower value 1.05 | locus YBR231C, strain swc5, stronger effect = lower value 0.978 | locus YBR279W, strain paf1, stronger effect = lower value 0.966 | locus YCL011C, strain gbp2, stronger effect = lower value 0.965 | locus YCL061C, strain MRC1, stronger effect = lower value 1.01 | locus YCL069W, strain vba3, stronger effect = lower value 1.01 | locus YCR088W, strain abp1, stronger effect = lower value 1.03 | locus YDL005C, strain med2, stronger effect = lower value 1.01 | locus YDL040C, strain nat1, stronger effect = lower value 1.03 | locus YDL185W, strain tfp1, stronger effect = lower value 1.01 | locus YDR001C, strain nth1, stronger effect = lower value 1.04 | locus YDR069C, strain doa4, stronger effect = lower value 0.989 | locus YDR137W, strain rgp1, stronger effect = lower value 1.04 | locus YDR159W, strain sac3, stronger effect = lower value 1.08 | locus YDR195W, strain ref2 1.06 | locus YDR297W, strain sur2, stronger effect = lower value 1 | locus YDR334W, strain swr1, stronger effect = lower value 1.02 | locus YDR335W, strain msn5, stronger effect = lower value 1.02 | locus YEL003W, strain gim4, stronger effect = lower value 1.01 | locus YEL037C, strain rad23, stronger effect = lower value 0.992 | locus YEL061C, strain CIN8 (second series), stronger effect = lower value 1.03 | locus YER002W, strain NOP16, stronger effect = lower value 1 | locus YER015W, strain faa2, stronger effect = lower value 1.01 | locus YER016W, strain bim1, stronger effect = lower value 1.02 | locus YER110C, stronger effect = lower value 0.908 | locus YER111C, strain swi4, stronger effect = lower value 1.02 | locus YER155C, strain BEM2 (second series), stronger effect = lower value 0.943 | locus YER155C, strain BEM2, stronger effect = lower value 0.997 | locus YFR010W, strain ubp6, stronger effect = lower value 0.988 | locus YGL167C, strain pmr1, stronger effect = lower value 1.03 | locus YGL173C, strain kem1, stronger effect = lower value 0.997 | locus YGL227W, strain vid30, stronger effect = lower value 1.03 | locus YGL240W, strain doc1, stronger effect = lower value 1 | locus YGL253W, strain hxk2, stronger effect = lower value 0.975 | locus YHR027C, strain rpn1, stronger effect = lower value 1.03 | locus YHR142W, strain chs7, stronger effect = lower value 0.947 | locus YIL073C, strain SPO22, stronger effect = lower value 0.69 | locus YJL092W, strain hpr5, stronger effect = lower value 1.02 | locus YJL095W, strain BCK1 (second series), stronger effect = lower value 1.03 | locus YJL115W, strain asf1, stronger effect = lower value 1.03 | locus YJL129C, strain trk1, stronger effect = lower value 1.02 | locus YJL134W, strain LCB3, stronger effect = lower value 1.01 | locus YJL154C, strain vps35, stronger effect = lower value 1.04 | locus YJL166W, strain qcr8, stronger effect = lower value 0.942 | locus YJL168C, strain set2, stronger effect = lower value 1.02 | locus YJL187C, strain SWE1, stronger effect = lower value 1.01
0.945 (inactive) and 0.826 (active): locus YDR150W, strain NUM1, stronger effect = lower value
active: locus YAL021C, strain ccr4, stronger effect = lower value 0.906 | locus YBR009C, strain hhf1, stronger effect = lower value 0.894 | locus YBR229C, strain ROT2, stronger effect = lower value 0.87 | locus YCL016C, strain dcc1, stronger effect = lower value 0.844 | locus YCL029C, strain bik1, stronger effect = lower value 0.479 | locus YCL061C, strain MRC1 (second series), stronger effect = lower value 0.917 | locus YDL035C, strain GPR1, stronger effect = lower value 0.627 | locus YDL074C, strain BRE1, stronger effect = lower value 0.511 | locus YDL101C, strain DUN1, stronger effect = lower value 0.728 | locus YDL134C, strain PPH21, stronger effect = lower value 0.771 | locus YDL192W, strain arf1, stronger effect = lower value 0.669 | locus YDR101C, strain arx1, stronger effect = lower value 0.413 | locus YDR162C, strain NBP2, stronger effect = lower value 0.802 | locus YDR318W, strain mcm21, stronger effect = lower value 0.618 | locus YDR363W, strain ESC2, stronger effect = lower value 0.715 | locus YDR388W, stronger effect = lower value 0.695 | locus YDR392W, strain spt3, stronger effect = lower value 0.717 | locus YDR502C, strain sam2, stronger effect = lower value 0.708 | locus YEL061C, strain CIN8, stronger effect = lower value 0.907 | locus YER167W, strain BCK2, stronger effect = lower value 0.641 | locus YGL078C, strain dbp3, stronger effect = lower value 0.817 | locus YGL086W, strain mad1, stronger effect = lower value 0.74 | locus YGL248W, strain PDE1, stronger effect = lower value 0.735 | locus YGR078C, strain PAC10, stronger effect = lower value 0.818 | locus YGR135W, strain pre9, stronger effect = lower value 0.739 | locus YGR229C, strain SMI1, stronger effect = lower value 0.754 | locus YGR252W, strain gcn5, stronger effect = lower value 0.643 | locus YHR013C, strain ard1, stronger effect = lower value 0.844 | locus YHR030C, strain SLT2, stronger effect = lower value 0.911 and 0.737 | locus YHR079C, strain IRE1 (second series), stronger effect = lower value 0.49 | locus YHR079C, strain IRE1, stronger effect = lower value 0.761 | locus YHR094C, strain hxt1, stronger effect = lower value 0.796 | locus YHR129C, strain ARP1, stronger effect = lower value 0.809 | locus YHR200W, strain rpn10, stronger effect = lower value 0.786 | locus YIL066C, strain RNR3, stronger effect = lower value 0.798 | locus YIL125W, strain kgd1, stronger effect = lower value 0.899 | locus YIR030C, strain dcg1, stronger effect = lower value 0.768 | locus YJL095W, strain BCK1, stronger effect = lower value 0.622 and 0.668 | locus YJL164C, strain tpk1, stronger effect = lower value 0.911 | locus YJL187C, strain SWE1 (second series), stronger effect = lower value 0.453 | locus YJR043C, strain POL32, stronger effect = lower value 0.79 | locus YJR066W, strain TOR1, stronger effect = lower value 0.558
